# In PubChem BioAssay (NCATS):
# Several values for one entry are separate records, joined by “and”; a condition that tells them apart may be missing. Equal entries are not always repeated. Unmarked numbers belong to inactive results. Results filed as inconclusive are left out. For some assays here: Entries with a potency or affinity are not part of this list. Activity calls are given as the source filed them. Unless noted, no rule for the calls is given here.
# What was measured:
# [1] = Ebola virus entry assay, green channel fluorescence
# [2] = qHTS Assay for Identifying Gametocytocidal Compounds (AID 743244; active = well fitted curve in the direction sought with a large enough effect; an effect the other way counts as inactive or inconclusive; also: potency is read from the fitted curve at half-maximal effect;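 as to max response: % is scaled to controls: 0 for no effect and ±100 for the full control effect; actives lower the fluorescent signal which means gametocytes are killed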); settings: P. falciparum 3D7 stage III-V gametocytes, alamarBlue, 72 h; max response: active compounds read low
# Procedure, shortened: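 P. falciparum 3D7 stage III–V gametocytes (20,000 cells/well) were exposed to compounds for 72 h at 37 °C, 5% CO2. AlamarBlue was then added for 24 h; decreased resorufin fluorescence (Ex 525/Em 598 nm) indicated loss of viability.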
# [3] = Ebola virus entry assay, ratio channel
# [4] = qHTS assay for small molecule agonists of the antioxidant response element (ARE) signaling pathway measured by Nrf2-dependant transcriptional activity (AID 720636; active = well fitted curve in the direction sought with a large enough effect in the repeat runs; an effect the other way counts as inactive or inconclusive;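 also: HepG2 cells with an ARE-driven luciferase reporter; % of control where 0% means no effect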); settings: ARE-luc HepG2, Nrf2 luciferase reporter, 16 h; series mostly up to 92.4 µM
# Procedure, shortened: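 Attachment 6 hr at 37 C, then compound versus DMSO vehicle for 16 hr in ARE-luc HepG2 cells (1% dialyzed FBS); luminescence recorded 30 min after ONE-Glo addition at room temperature.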
# [5] = qHTS assay for cell viability of HEK293 cells (AID 743288; active = well fitted curve in the direction sought with a large enough effect; an effect the other way counts as inactive or inconclusive; also: % is scaled to controls: 0 for no effect and ±100 for the full control effect; nearly all actives have a fitted effect of over 50% in size); settings: ATP luminescence (CellTiter-Glo), 18 h; max response: active compounds read low
# Procedure, shortened: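 Total intracellular ATP, measured with a luciferase-coupled reagent, indicates the number of viable HEK293 cells. Exposure to test chemicals lasts 18 h at 37 C in 1,536-well format at 2,000 cells/well.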
# [6] = qHTS assay for cell viability of the p53RE-bla HCT-116 cell line (AID 743292; active = well fitted curve in the direction sought with a large enough effect; an effect the other way counts as inactive or inconclusive; also: % is scaled to controls: 0 for no effect and ±100 for the full control effect; nearly all actives have a fitted effect of over 55% in size); settings: p53RE-bla HCT-116 viability, ATP luminescence, 16 h; series mostly up to 95 µM
# Procedure, shortened: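 Compound-exposed HCT-116 (p53RE-bla) cells, 4,000 per well, were kept 16 h at 37 C following a 5 h preincubation. Cell number was estimated from total ATP by CellTiter-Glo luminescence read after 30 min at room temperature.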
# [7] = qHTS assay for small molecule agonists of the antioxidant response element (ARE) signaling pathway measured by Nrf2-dependant transcriptional activity - cell viability counter screen (AID 720653; active = well fitted curve in the direction sought with a large enough effect in the repeat runs; an effect the other way counts as inactive or inconclusive; also: % is scaled to controls: 0 for no effect and ±100 for the full control effect); settings: ARE-bla HepG2 viability, CellTiter-Glo ATP luminescence, 16 h; max response: active compounds read low
# Procedure, shortened: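 ARE-bla HepG2 cells treated with compounds for 16 h at 37C; this counter screen measures viability as intracellular ATP by CellTiter-Glo luminescence after 30 min at room temperature.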
compound,measurement,setting,value
NCCS,outcome,[1],inactive
CN1C(=O)CC[C@H]1c1cccnc1,outcome,[1],inactive
O=[N+]([O-])c1ccc([As](=O)(O)O)cc1,Potency,[2],10 µM (active)
same,outcome,[3],inactive
same,outcome,[1],inactive
N[C@H]1C(O)O[C@H](CO)[C@@H](O)[C@@H]1O (some centres undefined),outcome,[1],inactive
CCCN(CCC)c1c([N+](=O)[O-])cc(S(N)(=O)=O)cc1[N+](=O)[O-],Potency,[4],inactive
same,max response,[5],-4.88%
same,Potency,[6],inactive
same,AC50,[3],8.91 µM (active)
CCCCCCCCOc1ccc(C(=O)c2ccccc2)c(O)c1,outcome,[1],inactive
O=S(=O)(O)C(F)(F)C(F)(F)C(F)(F)C(F)(F)F,Potency,[4],inactive
same,max response,[7],-3.1% and 4.61%
same,max response,[2],-9.45%
same,max response,[5],-11.1% and -18%
same,Potency,[6],inactive
same,outcome,[3],inactive
CN1CCN(c2c(F)cc3c(=O)c(C(=O)O)cn4c3c2OCN4C)CC1,outcome,[1],inactive
COc1c(N2CCNC(C)C2)c(F)cc2c(=O)c(C(=O)O)cn(C3CC3)c12 (centres undefined),outcome,[1],inactive
COc1cc(S(N)(=O)=O)cc(C(=O)O)c1OC,outcome,[1],inactive
CC1=C(C(=O)O)N2C(=O)[C@@H](N)[C@H]2SC1,outcome,[1],inactive
CC(C[N+](C)(C)C)OC(N)=O (centres undefined),outcome,[1],inactive
COc1ccc2cc(CCC(C)=O)ccc2c1,outcome,[1],inactive
O=C(O)CC(O)C(=O)O (centres undefined),outcome,[1],inactive
O=C(O)c1ccccn1,outcome,[1],inactive
O=C(O)Cc1ccccc1Oc1ccc(Cl)cc1Cl,outcome,[1],inactive
CCCCCCCCCCC(CO)CCCCCCCC (centres undefined),outcome,[1],inactive
N#C/C(=C1\SCC(c2ccccc2Cl)S1)n1ccnc1 (centres undefined),outcome,[1],inactive
C#CC(C)(CC)OC(=O)c1ccccc1C(=O)O (centres undefined),outcome,[1],inactive
